From PubChem BioAssay (NCATS)
Results filed as inconclusive are left out. Activity calls are given as the source filed them. Calls follow the shape of the dose curve; as a rule, active = well fitted inhibition curve with a large enough effect; inconclusive = small, poorly fitted or top-dose-only effect; inactive = flat fitted curve, though single readings scatter.

What follows are molecules tested on CRL-7250 (assay: qHTS assay to identify novel small-molecules to repurpose for Merkel cell carcinoma treatment (AID 1296009; also: nearly all actives have a fitted effect of over 60% in size)). Conditions: MCC and control cell lines, CellTiter-Glo viability, 72 h; series mostly up to 92 µM; activity change, negative = cytotoxicity: at the top concentration.
Outline: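 Cells exposed to NPC (8-point) and MIPE (11-point) compound dilutions for 72 hr at 37 degree celsius; viability read by CellTiter-Glo luminescence, normalized to no-cell and DMSO in-plate controls.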

SMILES | outcome
C=C(C)C1CCC2(C(=O)O)CCC3(C(=O)O)C(CCC4C5(C)CCC(O)C(C)(C(=O)O)C5CCC43C)C12 (stereo not drawn) | inactive [at 17.4 µM]
COC1CC(=O)C23C(=O)NC(CC(C)C)C2C(C)C(C)=CC3/C=C(\C)CCC1O (stereo not drawn) | inactive [at 17.4 µM]
COC1C2=C(COC2=O)C2(C)CCCC(C)(CO)C2C1OC(=O)c1ccccc1 (stereo not drawn) | inactive [at 17.4 µM]
C=C1C[C@@]23CCC4[C@@](C)(CCC[C@@]4(C)C(=O)OC)C2CC[C@@H]1C3 (stereo partly drawn) | inactive
COc1cc(OC)cc(C(=O)Nc2ccc(Cl)c(-c3nc4ccc(N(C)C)cc4[nH]3)c2)c1 | inactive
COCCN(C)Cc1ccc2nc3sc(C(=O)N(C)C4CCCCC4)cn3c2c1 | inactive
CC1=CC(=O)[C@]2(O[C@@H]3O[C@@H](C)[C@H](O)[C@@H](O)[C@H]3O)C=CO[C@@H](O[C@@H]3O[C@H](CO)[C@@H](O)[C@H](O)[C@H]3O)[C@H]12 | inactive [at 17.4 µM]
c1ccc(C(OC2CCN(CCCc3nn[nH]n3)CC2)c2ccccc2)cc1 | inactive
CC1(C)CCCC2(C)C1C(O)C=C(CO)C2(O)CO (stereo not drawn) | inactive
COc1ccccc1-c1ccc(-c2cn(C(=O)N3CCCCC3Cc3ccccc3)nn2)cc1 (stereo not drawn) | inactive
COc1cnc(-n2cnc(C)n2)c2[nH]cc(C(=O)C(=O)N3CCN(C(=O)c4ccccc4)CC3)c12 | inactive
COc1ccc(C2COc3cc(O)ccc3C2)c(O)c1OC (stereo not drawn) | inactive
COc1cc(C(=O)OC[C@@]2(O)CO[C@@H](O[C@H]3[C@H](Oc4ccc(O)cc4)O[C@H](CO)[C@@H](O)[C@@H]3O)[C@@H]2O)cc(OC)c1O | inactive [at 17.4 µM]
